For 14 compounds, Potency results are on record in PubChem BioAssay (NCATS).

Results filed as inconclusive are left out. Entries that show only a call come without a potency. The source made the active and inactive calls. The call rests on the fitted dose curve; in most records, active means well fitted inhibition curve with a large enough effect; inconclusive means small, poorly fitted or top-dose-only effect; inactive means no such curve, though single readings can be large or run the other way.

For this test, the system named is Zika virus NS2B-NS3 protease (linked construct). Nature of the test: Primary screen NINDS Rhodamine qHTS for Zika virus inhibitors (AID 1347160). Further: nearly all actives have a fitted effect of over 55% in size. To be noted: purified NS2B-NS3 protease, Rhodamine110 substrate fluorescence; series mostly up to 57.1 µM. The method, boiled down: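 Purified linked NS2B-NS3 protease (NS2B hydrophilic domain joined to NS3 protease by flexible linker), 25 nM in 10 mM Tris-HCl pH 8.0, 0.01% Tween 20. Compounds titrated, 15 min preincubation at room temperature; 1.5 microM Rhodamine110 substrate, FITC fluorescence change over 15 min.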
`NC(=O)c1cccc2cn(-c3ccc([C@@H]4CCCNC4)cc3)nc12`: the Potency entry was “inactive”.
In the case of `COc1cc(-c2nn(C3CCC(N4CCN(C(C)=O)CC4)CC3)c3ncnc(N)c23)ccc1NC(=O)c1cc2ccccc2n1C` (centres undefined) it was “inactive”; in that of `C[C@@H](Oc1cc(-c2cnn(C3CCNCC3)c2)cnc1N)c1c(Cl)ccc(F)c1Cl`, “inactive”; in that of `O=C(c1ccc(Nc2nccc(-c3cc4ccccc4s3)n2)cc1)N1CCC(N2CCCC2)CC1`, “inactive”.
In the case of `Cc1c(Cn2c(C)nc3c(C(=O)O)cc(N4CCOCC4)cc32)cccc1C(F)(F)F` it was “inactive”; in that of `CN1CCN(Cc2ccc(NC(=O)Nc3ccc(Oc4cc(NC(=O)C5CC5)ncn4)cc3)cc2C(F)(F)F)CC1`, “inactive”; in that of `C=CCn1c(=O)c2cnc(Nc3ccc(N4CCN(C)CC4)cc3)nc2n1-c1cccc(C(C)(C)O)n1`, “inactive”.
In the case of `CNc1nccc(-c2cccnc2Oc2cc(C(=O)Nc3cccc(C(F)(F)F)c3)ccc2C)n1` it was “inactive”.
For `O=C(Nc1cn[nH]c1-c1nc2ccc(CN3CCOCC3)cc2[nH]1)NC1CC1`, the Potency entry is “inactive”.
`Cc1ccc(C(N)=O)cc1Nc1nccc(-c2cn(C(C)C)c3cnccc23)n1`: the Potency result was “inactive”.
In the case of `CCc1cc2c(cc1N1CCC(N3CCOCC3)CC1)C(C)(C)c1[nH]c3cc(C#N)ccc3c1C2=O` it was “inactive”.
In the case of `Cn1c(CNc2ccc(C(=N)N)cc2)nc2cc(C(=O)N(CCC(=O)O)c3ccccn3)ccc21` it was “inactive”; in that of `CC[C@@H]1C(=O)N(C)c2cnc(Nc3ccc(C(=O)NC4CCC(N5CCN(CC6CC6)CC5)CC4)cc3OC)nc2N1C(C)C` (some centres undefined), “inactive”.
Take `Cc1ccc(C(=O)Nc2ccc(CN3CCN(C)CC3)c(C(F)(F)F)c2)cc1C#Cc1cnc2cccnn12`: the Potency result was “inactive”.
